“And” between values parts separate entries of the source, which are not always exact repeats. Equal entries are not always repeated. About 83,000 compounds went through this panel and 20% of them were active in at least one assay; those are over-represented in the sample as a whole.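 For each line, cells grew in 96-well plates with the test compound present at a single concentration for 48 hours.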 Values without a mark were called inactive. The source made the active and inactive calls.
System: SK-OV-3 ovarian
Experiment: NCI-60 one-dose screen, 48 h (100 = growth as untreated, 0 = no growth, -100 = all killed)
Conditions: 10 µM unless noted
Method: Growth inhibition of the SK-OV-3 human tumor cell line is measured as a screen for anti-cancer activity. Cells are grown in 96 well plates and exposed to the test compound for 48 hours. Compounds are tested at a single concentration, which is 10^-5 M for most compounds. The reported endpoint is percent growth (GI% or GIPRCNT), where numbers from 0 - 100% represent growth inhibition, and numbers from -100% - 0 represent cell death. For example, a value of 40 represents 60% growth inhibition. A value of 0 means no net growth occurred over the course of the experiment. A value of -40 indicates 40% of cells at the beginning of the experiment died by the end of the experiment. A value of -100 means all cells are dead at the end of the experiment.
NCI-60 Human Tumor Cell Lines Screen was performed using the standard one-dose NCI protocol, which is described in more detail at https://dtp.cancer.gov/discovery_development/nci-60/default.htm.
Compounds with GIPRCNT values below 10 were considered active. Activity score was based on GIPRCNT using the following formula: […]
Score is 0 for GIPRCNT values of 100 or above, 50 for GIPRCNT values of 0, and 100 for GIPRCNT values of -100.

| SMILES | growth |
| --- | --- |
| S=c1nc(CS)[nH]c2ccccc12 | 100% |
| Cc1cc2nc(C(Cl)Cl)nc(-c3ccc(Cl)cc3)n2n1 | -6.97% (active) |
| COc1ccc(C(c2cc(OC)c(OC)c(OC)c2)n2ccnc2)cc1O (stereo not given) | 21.8% |
| O=C(NCc1ccc(Cn2c(=O)sn(-c3ccc(Cl)cc3)c2=O)cc1)OCc1ccc2c(Cl)cc(Cl)c(O)c2n1 | 76% |
| CCCCCCCCN(CCCCCCCC)CC(O)c1cc(Cl)ccc1OC (stereo not given) | 78.1% |
| Nc1ncc(-c2ccc3ncnc(N4CCc5ccc(Cl)cc54)c3c2)cc1C(F)(F)F | 6.83% (active) |
| COc1ccc(CCNC(=O)COc2cc3c(Nc4ccc(F)c(Cl)c4)ncnc3cc2OC)cc1OC | 89.8% |
| Cn1c(=O)c2c(nc(Nc3cc(=O)[nH]c(=O)[nH]3)n2Cc2ccccc2)n(C)c1=O | 24.6% |
| C[C@@H]1O[C@@H](O[C@H]2[C@@H](OC(=O)[C@]34CCC(C)(C)C[C@H]3C3=CC[C@@H]5[C@@]6(C)C[C@H](O)[C@H](O[C@@H]7O[C@H](CO)[C@@H](O)[C@H](O)[C@H]7O)[C@@](C)(CO)[C@@H]6CC[C@@]5(C)[C@]3(C)C[C@H]4O)OC[C@@H](O)[C@@H]2O)[C@H](O)[C@H](O[C@@H]2OC[C@@H](O)[C@H](O[C@@H]3OC[C@](O)(CO)[C@H]3O[C@@H]3OC[C@@H](O)[C@H](O)[C@H]3O)[C@H]2O)[C@H]1O[C@@H]1OC[C@](O)(CO)[C@H]1O | 93.9% |
| COc1ccc(C(CC(=O)c2ccc3c(c2)OCO3)C(=O)O)cc1OC (stereo not given) | 113% and 105% |
| CCn1cc(C(=O)NN=C2CCCC2)c(=O)c2ccc(C)nc21 | 91.2% |
| Cc1nonc1-c1ccc2c(c1)OCO2 | 97.3% and 107% |
| CCCCCCNC(=O)Oc1ccc(/C(=C(/CC)Cc2ccccc2)c2ccc(OCCCN(C)C)cc2)cc1 | 88.2% |
| CN1CCN(CCCN2c3ccccc3Sc3ccc(Cl)cc32)CC1 | 99% |
| CC(C)(C)c1cc(NC(=O)Nc2ccc(-c3cn4c(n3)sc3cc(OCCN5CCOCC5)ccc34)cc2)no1 | 45.4% and 27.9% |
| CN1Cn2c(ccc2C(F)(F)F)C(=O)CS1(=O)=O | 106% |
| COc1ccc(NC(=O)Nc2ccccc2CNc2nc(Nc3ccc(OCCN4CCCC4)cc3)ncc2Cl)cc1 | 58.5% |
| CCCCC(NC(=O)CN1C(=O)/C(=C/C(C)=C/c2ccccc2)SC1=S)C(=O)O (stereo not given) | 105% |
| O=C(NNc1ccccc1)C1CCCN1 (stereo not given) | 80.6% |
| N#Cc1c(-c2cccc(F)c2)cc(-c2cccnc2)[nH]c1=O | 99.6% |

| SMILES | growth |
| --- | --- |
| CCOC(=O)N(O)c1ccc(/C=C/c2ccccc2)cc1 | 94.1% and 92.6% |
| O=c1oc2c(Br)cc(Br)cc2cc1-c1cc(-c2ccc(-c3cc(-c4cc5cc(Br)cc(Br)c5oc4=O)nc(-c4cc5cc(Br)cc(Br)c5oc4=O)c3)cc2)cc(-c2cc3cc(Br)cc(Br)c3oc2=O)n1 | 101% |
| CCOC(=O)C(=CCC(C)C)C(=O)OCC | 98.5% |
| NS(=O)(=O)c1ccc(C(=O)N=Nc2c(O)[nH]c3c(F)cccc23)cc1 | 109% |
| COc1cc(-c2nc3occn3c2-c2ccnc(NCCCNS(=O)(=O)c3ccc(O)cc3)n2)ccc1F | 82.4% |
| CN(C)C1CCN(C(=O)c2ccc(NC(=O)Nc3ccc(-c4nc(N5CCOCC5)c5cccn5n4)cc3)cc2)CC1 | -30.8% (active) |
| O=C(/C=C/c1ccc(F)cc1)Nc1ncc(Cc2ccc(F)cc2)s1 | 41.4% |
| O=C1C(N2CCOCC2)=C(I)C(=O)c2ncccc21 | 79.3% |
| FC(F)(F)Sc1ccc(/C=C/c2cc(/C=C/c3ccc(SC(F)(F)F)cc3)n(-c3ccccc3)n2)cc1 | 88.1% |
| O=C(N=Nc1c(O)[nH]c2ccccc12)Nc1ccc(Br)cc1 | 97% |
| CCCCCCCCCCCCCCCCCCOc1cccc(CC(=O)OCC[N+](CC)(CC)CC)c1 | 103% |
| CONC1=Nc2cc(NC(N)=NCc3ccccc3)c(N(C)C3CCCCC3)cc2OC1 | 83.5% |
| O/N=C(/c1ccccc1)c1ccc2c3c(cccc13)CC2 | 99.3% and 97.4% |
| CCCCC1=C(Br)C(=O)c2nc(C)ccc2C1=O | 95% |
| COc1ccc(C/C(C)=C(/c2ccc(OCCN3CCCC3)cc2)c2ccc(OC(=O)NCc3ccccc3)cc2)cc1 | 104% |
| COc1ccc(-c2ccccc2)cc1-c1c(Nc2cc(Cl)cc(Cl)c2O)c(=O)c1=O | -10.8% (active) |
| COc1cc2cc(NCc3ccncc3)nc(C)c2cc1OC | 77.6% |
| Cc1c(C(C)(C)O)cn2ncnc(Oc3ccc(NC(=O)Nc4ccc(Cl)c(C(F)(F)F)c4)cc3)c12 | 83.9% |
| O=S(=O)(Nc1cc(Sc2cccc3cccnc23)c(O)c2ccccc12)c1ccc(F)cc1 | 50.8% |
| CCN(CC)CC#CCOC(=O)[C@]1(C)CCC[C@]2(C)c3ccc(C(C)C)cc3CC[C@@H]12 | 89.2% |

Reference: PubChem BioAssay (NCI)
